Screens as filed in PubChem.
Rows were chosen to be rich in hits. Some 3.1% of all compounds tested hit in one or more screens of this group.
12-hLO inh – qHTS Assay for Inhibitors of 12-hLO (12-human lipoxygenase) | Polyunsaturated fatty acid lipoxygenase ALOX12 (Homo sapiens), P18054 | purified 12-hLO, xylenol orange hydroperoxide absorbance | Potency, µM (top dose mostly 57.1 µM), without a hit: at the highest dose activity change, negative = inhibition, most hits filed as inhibitors | 150,000 compounds, 0.12% hits | AID 1452, 2008; further: potency means the concentration at half of the fitted maximal effect; nearly all actives have a fitted effect of over 55% in size
Target sequence (P18054 whole entry, looked up): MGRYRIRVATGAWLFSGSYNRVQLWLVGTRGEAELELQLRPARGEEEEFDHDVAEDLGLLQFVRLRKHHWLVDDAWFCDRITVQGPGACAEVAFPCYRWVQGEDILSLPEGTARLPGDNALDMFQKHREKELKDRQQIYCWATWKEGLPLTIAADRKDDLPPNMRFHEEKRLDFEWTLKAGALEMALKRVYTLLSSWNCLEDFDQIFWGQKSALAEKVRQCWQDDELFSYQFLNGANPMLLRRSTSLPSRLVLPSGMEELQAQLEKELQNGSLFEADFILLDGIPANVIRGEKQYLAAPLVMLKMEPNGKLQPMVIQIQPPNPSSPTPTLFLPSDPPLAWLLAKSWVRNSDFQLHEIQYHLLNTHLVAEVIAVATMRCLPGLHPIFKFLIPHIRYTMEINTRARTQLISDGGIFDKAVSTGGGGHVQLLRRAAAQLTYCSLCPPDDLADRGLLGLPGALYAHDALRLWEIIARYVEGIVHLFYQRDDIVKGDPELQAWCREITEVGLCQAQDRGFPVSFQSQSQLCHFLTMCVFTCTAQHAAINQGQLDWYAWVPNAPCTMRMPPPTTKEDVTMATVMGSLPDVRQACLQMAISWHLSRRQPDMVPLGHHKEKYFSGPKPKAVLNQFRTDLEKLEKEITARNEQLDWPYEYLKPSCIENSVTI
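Lipoxygenase turnover measured by absorbance at 573 and 405 nm after Fe-XO development. Human 12hLO 150 nM, arachidonate 40 uM, pH 7.0 Hepes buffer with detergent; 15 min compound preincubation, 30 min reaction.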
PNC assembly inh – High Content Assay for Compounds that inhibit the Assembly of the Perinucleolar Compartment | activity change (PNC), negative = inhibition, % at 10 µM | AID 2417, 2010 | 140,000 compounds, 3.1% hits | PC3M PTB-GFP, PNC prevalence imaging, 16 h; stronger effect = lower value;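 active means readout at or below -70, meaning at least 70% loss of cells showing the perinucleolar compartment, a nuclear body marking cancer cells; inconclusive means readout between -30 and a set limit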;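 further: plate controls were DMSO wells for no effect and camptothecin positive control wells for full effect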
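PC3M cells stably expressing PTB-GFP, 750–1000 cells/well, treated 16 h at 37 °C with compound (23 nl of library stock), in duplicate. After paraformaldehyde fixation and Hoechst stain, imaged at 20x; PNC prevalence scored by image analysis.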
15-hLO-2 inh – qHTS Assay for Inhibitors of 15-hLO-2 (15-human lipoxygenase 2). Polyunsaturated fatty acid lipoxygenase ALOX15B (Homo sapiens), O15296. purified 15hLO-2, xylenol orange hydroperoxide absorbance. Potency, µM (highest dose often 57.1 µM), without a hit: at the highest dose activity change, negative = inhibition, hits mostly inhibitors. 110,000 compounds, 0.56% hits. AID 881, 2007; further: potency means the concentration at half of the fitted maximal effect; nearly all actives have a fitted effect of over 60% in size
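Purified human 15hLO-2 (50 nM final) preincubated with compounds 15 min at room temperature in 25 mM Hepes pH 7.5, 0.01% Triton X-100, then 45 uM arachidonic acid added for 90 min; hydroperoxide detected via ferrous/xylenol orange, 573/405 nm absorbance ratio.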
* = called active by the depositor; [ ] = remark or other dose. Unless noted, the call rests on the fitted dose curve; in most records, active means well fitted curve in the direction sought with a large enough effect; inconclusive means small, poorly fitted or top-dose-only effect, or another doubt; inactive means no such curve, though single readings can be large; an effect the other way counts as inactive or inconclusive. Unless noted, on the % scale 0 is the no-effect control and ±100 the full control effect.

`O=C(NC[C@@H](O)CO)c1c(I)c(C(=O)NC[C@@H](O)CO)c(I)c(N(CCO)C(=O)CO)c1I` gave 12-hLO inh 1.2%[25.6 µM] and 15-hLO-2 inh 11.6%[25.6 µM].
`Nc1nc(=S)c2ncn([C@H]3O[C@@H](CO)[C@@H](O)[C@@H]3O)c2[nH]1` gave 12-hLO inh -3.2%[25.6 µM] and 15-hLO-2 inh -1.3%[25.6 µM].
Screening Cc1ccc(S(=O)(=O)N(CC(=O)O)c2cccc(Cl)c2)cc1 returned 12-hLO inh -1.7%.
`CCOc1cccc(-c2nnc3n2N=C(c2cc(OC)ccc2OC)CS3)c1` gave 12-hLO inh -13.7% and PNC assembly inh -98.6*.
For COC(=O)c1cccc(S(=O)(=O)N2CCC(NC(=O)Nc3cccc(F)c3)CC2)c1 the results were 12-hLO inh -12.8%, PNC assembly inh -98.2* and 15-hLO-2 inh -3.7%.
For Cc1cc(C)c(NC(=S)NC(=O)c2c(Cl)c(C)nn2C)c([N+](=O)[O-])c1 the results were 12-hLO inh 3.1% and PNC assembly inh inconclusive.
O=C(CCc1ccccc1)NNC(=S)NC(=O)c1ccccc1 was read as 12-hLO inh -11.5%, PNC assembly inh 79.3 and 15-hLO-2 inh -10.3%.
For Cc1cc(C)c(N(C(=O)Cn2nnc3ccccc32)C(C(=O)NC(C)(C)C)c2ccsc2)c(C)c1 (centres undefined) the results were 12-hLO inh -1.8%, PNC assembly inh -6.7 and 15-hLO-2 inh -2.9%.
For COc1ccccc1Nc1ccc([N+](=O)[O-])cc1N the results were 12-hLO inh -7.1% and PNC assembly inh 9.4.
Screening COc1ccccc1Nc1ncc(C(=O)N2CCC(C(N)=O)CC2)c2ccccc12 returned 12-hLO inh -1.4%, PNC assembly inh -2.2 and 15-hLO-2 inh 7.8%.
For CCC(=O)N1CCN(c2ccccc2NC(=O)Cc2ccc(Cl)cc2)CC1 the results were 12-hLO inh -5.2%, PNC assembly inh inconclusive and 15-hLO-2 inh -1.7%.
`COc1ccccc1N1CCN(C(=O)CSc2ncnc3scc(-c4ccccc4)c23)CC1` gave 12-hLO inh -2.3% and PNC assembly inh 22.4.
For Cc1nc(-c2ccccc2)cc(N2CCCC2)n1 the results were 12-hLO inh 3.0%, PNC assembly inh -7.7 and 15-hLO-2 inh 4.3%.
Screening O=C(OC(C(=O)NC1CCCC1)c1cccnc1)C1=Cc2ccccc2OC1 (centres undefined) returned 12-hLO inh 6.0%, PNC assembly inh 44.9 and 15-hLO-2 inh -3.4%.
`COCCNC(=O)c1ccc(Cc2nc3ccccc3[nH]2)cc1` gave 12-hLO inh -0.9%.
Nc1nc(N2CCOCC2)nc(N(c2ccccc2)c2ccccc2)n1 was read as 12-hLO inh -1.8%, PNC assembly inh 37.8 and 15-hLO-2 inh 1.7%.
Cc1c(CNC(=O)c2cnn3c2NC(c2ccc(Br)cc2)CC3C(F)(F)F)cnn1C (centres undefined) was read as 12-hLO inh -17.1%, PNC assembly inh -123.0* and 15-hLO-2 inh -11.1%.
Cc1cc(=O)oc(C)c1C(=O)OCC(=O)c1ccc(Br)cc1 was read as 12-hLO inh -26.1% and PNC assembly inh -89.9*.
COc1cccc(N=CC2=C(O)CC(C)(C)CC2=O)c1 was read as 12-hLO inh -0.2% and PNC assembly inh -113.4*.
Screening OC1c2ccccc2-c2nc3ccccc3cc21 (centres undefined) returned 12-hLO inh 0.7% and 15-hLO-2 inh -6.7%.
Cc1ccc(NC(=O)/C=C/c2cccs2)c([N+](=O)[O-])c1 was read as 12-hLO inh -1.0%, PNC assembly inh -25.9 and 15-hLO-2 inh -2.6%.
O=C(NC(=S)NCCc1ccccc1)c1ccccc1 was read as 12-hLO inh 17.8µM*, PNC assembly inh inconclusive and 15-hLO-2 inh 12.6µM*.
CCSc1nc2sc3c(c2c(=O)[nH]1)CC(C)(CC)OC3 (centres undefined) was read as 12-hLO inh 5.0% and PNC assembly inh 46.4.
C=CCOc1c2ccc(C(=O)NCc3ccccc3OC)cc2nn1C was read as 12-hLO inh 6.8%, PNC assembly inh 55.5 and 15-hLO-2 inh -3.3%.
Screening CC(C)(C)NC(=S)Nc1ccc(Nc2ccccc2)cc1 returned 12-hLO inh inconclusive, PNC assembly inh 53.6 and 15-hLO-2 inh 15.8µM*.
Cc1ccc(C(=O)c2cc([N+](=O)[O-])ccc2N2CCCCC2)cc1 was read as 12-hLO inh -0.7% and PNC assembly inh -110.2*.
Screening COc1cccc(Cn2c(=O)c(-c3cccs3)nc3cnc(N4CCOCC4)nc32)c1 returned 15-hLO-2 inh 3.3%.
`O=C1C=C(NCc2ccc(Cl)cc2)CC(c2ccco2)C1` (centres undefined) gave 12-hLO inh -4.1%, PNC assembly inh 16.2 and 15-hLO-2 inh 2.7%.
CCCCN1CCc2c([nH]c3c(C)cccc23)C1=O was read as 12-hLO inh 5.3%, PNC assembly inh -86.6* and 15-hLO-2 inh 3.1%.
Screening COc1ccc(-c2coc3cc4oc(=O)cc(-c5ccccc5)c4cc23)cc1F returned 12-hLO inh 4.3% and PNC assembly inh -110.8*.
For CCCCCOC(=O)c1[nH]c2c(c1C)C(=O)CC(c1ccco1)C2 (centres undefined) the results were 12-hLO inh -6.2% and PNC assembly inh -29.0.
COc1ccc(N2CSC3=C(C#N)C(c4cc(OC)ccc4OC)CC(=O)N3C2)c(OC)c1 (centres undefined) was read as 12-hLO inh inconclusive, PNC assembly inh 0.5 and 15-hLO-2 inh 10µM*.
`COc1ccc(NS(=O)(=O)c2cccc(C(=O)N/N=C(\C)c3ccc(-n4ccnc4)cc3)c2)cc1` gave 12-hLO inh -7.3%, PNC assembly inh 52.2 and 15-hLO-2 inh 13.2%.
`CC(C)(C)NC(=O)C(c1ccsc1)N(CCc1ccccc1)C(=O)Cn1nnc2ccccc21` (centres undefined) gave 12-hLO inh -3.1%, PNC assembly inh -88.6* and 15-hLO-2 inh 2.4%.
Screening COc1ccc(Cl)cc1NC(=O)NC1CCCCC1 returned 12-hLO inh 3.3%, PNC assembly inh 23.6 and 15-hLO-2 inh 1.7%.
CC(C)c1ccc(NC(=O)COC(=O)[C@H](CCC(N)=O)NC(=O)c2ccc(F)cc2)cc1 was read as 12-hLO inh -2.8% and PNC assembly inh -11.7.
Screening c1ccc(Cn2nnc(-c3ccccc3)n2)cc1 returned 12-hLO inh -2.3% and PNC assembly inh -100.0*.
Screening COC(=O)CSc1nnc(-c2cnccn2)n1C returned 12-hLO inh -0.6% and PNC assembly inh -16.0.
Cc1ccc2[nH]c(=O)c3cc(C(=O)N(C)Cc4ccco4)sc3c2c1 was read as 12-hLO inh 4.0%, PNC assembly inh 6.9 and 15-hLO-2 inh -13.8%.
Screening O=C(c1cnccn1)N1CCC2(CCCN(C(c3ccccc3)c3ccccc3)C2)CC1 returned 12-hLO inh -2.3% and 15-hLO-2 inh 12.7%.
COC(=O)C1(CC(C)C)C=C2C(=C(C(C)C)C(=O)C2C)CN1 (centres undefined) was read as 12-hLO inh -3.9% and 15-hLO-2 inh -4.4%.
`COc1ccc(C2(CNC(=O)/C=C/c3ccco3)CCCC2)cc1OC` gave 12-hLO inh -14.3%, PNC assembly inh 21.4 and 15-hLO-2 inh -14.4%.
